The list is not random: actives were taken first. Their share in the collection is about 3.5%.
eIF4E 4G PPI: eIF4E–eIF4G protein interaction inhibitors, primary screen, biochemical, uHTS, TR-FRET, eIF4GI fragment | Eukaryotic translation initiation factor 4E (Mus musculus) + Eukaryotic translation … | 220,000 compounds, 0.37% hits | TR-FRET eIF4E-eIF4GI(517-606) binding, 2 h | AID 782, 2007 | inhibition, % at 21.7 µM;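 active = inhibition above about 30%, limit read from the data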;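 note: 0% = full FRET control wells and 100% = background wells lacking eIF4GI fragment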
Mcl1 Noxa PPI: Mcl-1/Noxa binding inhibitors, primary screen, biochemical, TR-FRET, 1536-well | Induced myeloid leukemia cell differentiation protein Mcl-1 (Homo sapiens), Q07820 | TR-FRET Mcl-1/Noxa peptide binding, 2 h | inhibition, % at 21.7 µM | 220,000 compounds, 1.5% hits | AID 1022, 2008;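 active = compounds that cut the protein-peptide binding signal by more than 50% relative to plate controls in a single-dose test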;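 note: His-tagged Mcl-1 with rhodamine Noxa BH3 peptide and terbium anti-His antibody; 0% = Mcl-1 plus Noxa peptide wells and 100% = peptide-only wells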
Target sequence (Q07820 whole entry, looked up): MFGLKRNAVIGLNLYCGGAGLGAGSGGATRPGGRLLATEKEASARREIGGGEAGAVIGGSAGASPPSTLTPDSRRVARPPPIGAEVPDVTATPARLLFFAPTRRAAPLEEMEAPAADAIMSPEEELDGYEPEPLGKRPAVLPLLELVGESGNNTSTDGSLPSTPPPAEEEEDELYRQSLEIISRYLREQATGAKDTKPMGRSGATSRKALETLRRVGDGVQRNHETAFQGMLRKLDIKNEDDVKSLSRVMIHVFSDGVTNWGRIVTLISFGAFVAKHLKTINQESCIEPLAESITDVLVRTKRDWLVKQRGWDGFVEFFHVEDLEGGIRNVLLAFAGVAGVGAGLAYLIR
Mcl-1 Bim block: inhibitors of Bim peptide binding to Mcl-1, primary screen, biochemical, bead-based flow cytometry, multiplex | Induced myeloid leukemia cell differentiation protein Mcl-1 (Homo sapiens), Q07820 | Bim peptide-Mcl-1 binding | inhibition, % at 10 µM | 190,000 compounds, 0.1% hits; in the data active = inhibition above about 40%;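 note: 0% = no compound tracer wells and 100% = peptide blocker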
Mcl1-Bid inh: Mcl-1/Bid binding inhibitors, primary screen, biochemical, TR-FRET, 1536-well | 220,000 compounds, 0.97% hits | TR-FRET Mcl-1/Bid-Dy647 peptide binding | Induced myeloid leukemia cell differentiation protein Mcl-1 (Homo sapiens), Q07820 | inhibition, % at 21.7 µM;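 active = compounds that cut the binding signal by more than half at the single screening dose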;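 note: His-tagged Mcl-1 with europium anti-His antibody binding Bid BH3 peptide; 0% = Mcl-1 plus peptide wells and 100% = peptide-only wells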
14-3-3 Bad PPI: inhibitors of 14-3-3 zeta/Bad binding, primary screen, biochemical, TR-FRET, bovine 14-3-3 zeta; 14-3-3 protein zeta/delta (Bos taurus), P63103; TR-FRET 14-3-3zeta/Dy647-pBad peptide displacement, 1 h; inhibition, % at 21.7 µM; 220,000 compounds, 0.71% hits;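 active = inhibition above about 70%, limit read from the data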;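 note: 0% = full 14-3-3 plus peptide FRET controls and 100% = background without 14-3-3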
Hck Nef HTS: inhibitors of Nef-activated human Hck kinase, primary screen, biochemical, Z-Lyte FRET, 384-well, Hck-YEEI; 220,000 compounds, 0.68% hits; Tyrosine-protein kinase HCK (Homo sapiens), P08631; inhibition, % at 20 µM; Recombinant Hck-YEEI plus Nef, Z-Lyte FRET kinase assay;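 active = Hck-Nef kinase inhibition above about 50%, limit read from the data; inactive = inhibition below that limit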;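 note: 0% = DMSO with Hck plus Nef and 100% = Hck alone without Nef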
* marks the source's active call; other numbers are inactive results; / = no result given; [ ] = dose if it differs, or a comment.

SMILES	eIF4E 4G PPI	Mcl1 Noxa PPI	Mcl-1 Bim block	Mcl1-Bid inh	14-3-3 Bad PPI	Hck Nef HTS
O=C(O)CCCSc1nccn1-c1ccccc1	1.9	-4.3	-1.0	-6.2	2.7	17.0
COc1cc(CC(NC(C)=O)C(=O)NC2CCN(c3c4c(nc5ncnn35)CCC4)CC2)cc(OC)c1 (stereo unspecified)	-1.4	10.8	0.0	-15.7	-4.9	23.2
COc1ccc(Cl)cc1NC(=S)N(Cc1ccc(C(=O)O)cc1)Cc1ccc(OC)c(OC)c1	-1.8	3.8	-5.0	-5.2	-19.6	32.0
O=C(COC(=O)c1cc[n+]([O-])cc1)NCc1ccccc1Cl	2.8	71.6*	0.0	-13.1	-1.7	20.4
CCC1CCC(C(=O)NC(CCSC)C(=O)NCCN(CC(C)C)CC(C)C)CC1 (stereo unspecified)	2.4	2.6	1.0	-43.4	-20.5	20.2
COc1cc(/C=C(\C#N)c2nc3ccc(C)cc3[nH]2)cc([N+](=O)[O-])c1O	5.2	80.6*	11.0	-47.0	2.7	29.5
CCCCCCc1cc2cc(C(N)=O)c(=N)oc2cc1O	-4.9	-10.5	-2.0	-24.4	14.9	72.4*
COC(=O)Cn1cc(/C=N/NC(=O)COc2cccc3cccnc23)c2ccccc21	11.5	28.5	0.0	65.2*	45.5	11.6
CCCCN(C)C(=O)c1cc2cc3ccc(OC)cc3nc2s1	1.3	-6.6	-3.0	-10.1	83.7*[fluorescence artefact?]	-1.9
CC(=O)Nc1cccc(NC(=O)C2CC3CCC2C3)c1 (stereo unspecified)	9.8	11.0	0.0	-11.1	-1.9	-0.4
Cc1cc(C)nc(Sc2ncnc(N)c2[N+](=O)[O-])n1	5.2	-3.5	0.0	-19.0	-4.0	8.1
O=C(O)c1cc(S(=O)(=O)O)ccc1O	-4.5	40.1	0.0	56.0*	39.5	-0.6
COc1cccc2sc(N(C)c3ccccc3)nc12	1.0	16.0	0.0	-35.3	10.6	0.1
NC1=NC(=O)C(CC(=O)Nc2ccc3c(c2)OCO3)S1 (stereo unspecified)	3.6	9.8	0.0	-48.6	-11.2	20.3
CC(=O)Cc1cc(O)c2ccccc2c1OC(=O)c1ccc(Br)cc1	-0.8	24.0	/	96.2*	-17.2	17.7
COC(=O)c1ccccc1S(=O)(=O)N1CCC(C(=O)OCC(=O)NCC(F)(F)F)CC1	0.6	5.3	-2.0	-6.4	8.2	9.5
Cc1ccc(S(=O)(=O)CCSc2n[nH]c(=O)n2-c2ccc3c(c2)OCCO3)cc1	-2.0	-9.0	/	-27.8	1.2	16.5
CN(C)c1ccc(NC(=O)C2CCCN(S(=O)(=O)c3ccccc3)C2)cc1 (stereo unspecified)	15.7	69.3*	-1.0	-20.1	-10.7	20.0
CC[n+]1cc(-c2ccccc2)nc(N2CCOCC2)n1	30.0	20.4	0.0	-34.4	81.8*[fluorescence artefact?]	-0.5
CN(C)CC(O)CN(c1ccccc1)c1ccccc1 (stereo unspecified)	-4.4	8.4	/	98.0*	-0.3	15.9
Cc1ccc2nc(N3C(=O)C(O)=C(C(=O)c4cc5ccccc5o4)C3c3cccs3)sc2c1 (stereo unspecified)	-6.6	70.0*	2.0	-25.1	10.9	1.0
CC(OC(=O)c1ccncc1)C(=O)Nc1ccc([N+](=O)[O-])cc1Cl (stereo unspecified)	4.8	16.2	3.0	-14.1	-1.6	18.7
O=C(CSc1nnc(-c2cccnc2)n1CCN1CCCCC1)Nc1cccc(Cl)c1	-1.7	-3.6	0.0	-65.0	-3.8	3.4
CC(=O)C1=C(S(=O)(=O)c2ccc(C)cc2)CS(=O)(=O)C1	4.9	78.0*	0.0	-31.0	40.8	-73.2
CC(C)C1=Nc2cccc3cccc(c23)N1	2.8	52.6*	-6.0	-71.0	38.2	2.6
CC(=O)Nc1ccc(C(=O)Nc2nc(-c3ccccn3)cs2)cc1	-1.2	69.7*	-2.0	-30.2	-5.7	13.9
O=C(O)c1ccccc1N/N=C/C1=C(N2CCOCC2)C(=C\c2ccccc2)/CC1	0.3	62.8*	/	-41.6	6.5	-71.8
CN(C)/C=N/c1nc2nccc(-c3ccccc3)n2n1	7.2	10.2	-2.0	9.9	6.3	16.7
CCOc1ncccc1C(=O)NCCN1C(=O)S/C(=C/c2cccs2)C1=O	1.2	13.6	-2.0	-16.2	2.2	6.7

Compound activity from PubChem BioAssay.
